Outcome and AC50 data for 34 compounds are collected here from PubChem BioAssay (EPA / NIEHS).

Results filed as inconclusive are left out. Calls of active or inactive are those of the source. Rule for the calls: active = hit-call score of the fitted dose curve at least 0.9, where 1 is the maximum; inconclusive = response in the unintended direction; inactive = score below 0.9.

Read-out in the assay: HMG-CoA synthase (HMGCS2), HMGCS2 (gene 3158)
In words: CLD_HMGCS2_6hr: CellzDirect (CLD) Gene Expression Assay for HMG-CoA synthase (HMGCS2) at 6 hours (AID 2283682).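 Note: actives raise HMGCS2 transcript above the 0.2% DMSO vehicle baseline.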 Here is the method:
CLD_6hr is a cell-based, multiplexed-readout assay that uses hepatocyte, a human liver primary cell, with measurements taken at 6 hours after chemical dosing in a 96-well plate.CLD_HMGCS2_6hr is one of 16 assay component(s) measured or calculated from the CLD_6hr assay. It is designed to make measurements of mRNA induction, a form of inducible reporter, as detected with chemiluminescence signals by Quantitative Nuclease Protection Assay (qNPA) technology.Data from the assay component CLD_HMGCS2_6hr was analyzed at the endpoint, CLD_HMGCS2_6hr, in the positive analysis fitting direction relative to DMSO as the negative control and baseline of activity. Using a type of inducible reporter, gain-of-signal activity can be used to understand changes in the reporter gene as they relate to the gene HMGCS2. Furthermore, this assay endpoint can be referred to as a primary readout. To generalize the intended target to other relatable targets, this assay endpoint is annotated to the lyase intended target family, where subfamily is HMG-CoA synthase.
Human hepatocyte cultures were treated daily for two consecutive days with fresh dosing solutions containing appropriate concentrations of the 320 ToxCast chemicals (chemical identities were blinded to CellzDirect and other ToxCast collaborators), vehicle control (0.2% DMSO), and positive control inducers as summarized in Table 1. Due to the large number of treatment groups and chemicals examined, the ToxCast chemicals were divided into two groups (spanning two independent cultures of hepatocytes from separate donor preparations (Hu778: ToxCast plates 1 and 2; Hu776: ToxCast plates 3 and 4). Each preparation of human hepatocyte cultures was treated with respective vehicle control, medium only control, set of six positive controls/reference chemicals for the five hepatic receptor pathways, and a subset of eight of the ToxCast chemicals (indoxacarb, pyrithiobac-sodium, norflurazon, cyhalofop-butyl, methomyl, thiram, acetochlor, and propiconazole). These replicate data, coupled with internal replicates designed within the blinded ToxCast chemical library, provided additional data to evaluate interindividual differences between hepatocyte preparations and their potential impact on chemical profiles.Cell morphology and integrity were evaluated using phase-contrast microscopy as an indicator of hepatocyte cell health (Tyson & Green, 1987). Cultures for each treatment group (i.e., media, vehicle [0.2% DMSO], positive control inducers [multiple concentrations], and the ToxCast chemicals [multiple concentrations]) were observed and cell morphology was assessed relative to vehicle control cultures at each harvest time point (0, 6, 24, or 48 h). […] Images were evaluated at the conclusion of the study to assess changes in cell integrity and account for the effects of chemical exposure on uncharacteristic changes in concentration-dependent gene expression profiles. The results from these determinations of apparent cytotoxicity were annotated (yes/no) alongside the corresponding qNPA data for reference.At the conclusion of each treatment period, hepatocyte cultures (96-well) were washed with 1 volume of HBSS, lysed by addition of 25 ul ArrayPlate lysis buffer (HTG, Tucson, AZ), and 70 ul/well of Denaturation Oil, denatured by incubation at 95C for 10 min, and frozen at approximately -70C until analysis by nuclease protection assay (qNPA) (Roberts et al., 2007). For qNPA analysis, cell lysates were thawed at 50C for approximately 30 min, qNPA probes were added, and samples were incubated at 95C for 10 min to begin the detection process by denaturing the target RNA, dissociating the duplexes and secondary structure hybridization. At the conclusion of the hybridization period, S1 nuclease reagent was added to each sample to digest all nonprotected nucleotides at 50C for 60-90 min. […]
Regarding `CCOc1nc(NC)nc(NC(=O)NS(=O)(=O)c2ccccc2C(=O)OC)n1`, the compound was classed as inactive.

For the compound `O=C(O)CCCOc1ccc(Cl)cc1Cl`, the call was inactive.

In the case of `O=C(O)COc1ccc(Cl)cc1Cl`, the result was inactive.

In the case of `Oc1ccc(Cl)cc1Cc1ccccc1`, the result was inactive.

`N#CN`: the compound was classed as inactive.

Turning to `CCCN(CCOc1c(Cl)cc(Cl)cc1Cl)C(=O)n1ccnc1`, the compound was called inactive.

The AC50 is the midpoint of the concentration-response curve, whichever way the signal moves. In the case of `O=S(=O)(O)C(F)(F)C(F)(F)C(F)(F)C(F)(F)C(F)(F)C(F)(F)C(F)(F)C(F)(F)F`, the AC50 is 3970 nM (active).

Take `O=C(Nc1ccccc1)Nc1cnns1`: the compound was called inactive.

Turning to `COC(=O)c1ccccc1S(=O)(=O)NC(=O)Nc1nc(C)nc(OC)n1`, the AC50 was 11.7 nM (active).

Turning to `OCCOc1ccccc1`, the call was inactive.

Regarding `COC(=O)c1ccccc1CS(=O)(=O)NC(=O)Nc1nc(OC)cc(OC)n1`, the call was inactive.

Regarding `CC1(c2ccc(Oc3ccccc3)cc2)OC(=O)N(Nc2ccccc2)C1=O` (centres undefined), the result was inactive.

`COP(=O)(OC)OC=C(Cl)Cl`: the result was inactive.

For the compound `Cc1[nH]c(=O)n(C(C)(C)C)c(=O)c1Cl`, the result was inactive.

As to `[2H]C1([2H])[n+]2ccccc2-c2cccc[n+]2C1([2H])[2H]`, the compound was called inactive.

`CNC(=O)CSP(=S)(OC)OC`: the outcome was inactive.

In the case of `CCS(=O)(=O)c1cccnc1S(=O)(=O)NC(=O)Nc1nc(OC)cc(OC)n1`, the call was inactive.

As to `O=S1OCC2C(CO1)C1(Cl)C(Cl)=C(Cl)C2(Cl)C1(Cl)Cl` (centres undefined), the compound was called inactive.

`Cc1cc(C)nc(NC(=O)NS(=O)(=O)c2ccccc2C(=O)OC2COC2)n1`: the compound was called inactive.

As for `CCOCN(C(=O)CCl)c1c(C)cccc1CC`, the compound was classed as inactive.

Turning to `CNC(=O)Oc1cccc(N=CN(C)C)c1`, the result was inactive.

Take `CNC(=O)/C=C(\C)OP(=O)(OC)OC`: the result was inactive.

Consider `O=[N+]([O-])/N=C1\NCCN1Cc1ccc(Cl)nc1`, for which the compound was classed as inactive.

For the compound `CC[C@H](C)[C@H]1O[C@]2(C=C[C@@H]1C)C[C@@H]1C[C@@H](C/C=C(\C)[C@@H](O[C@H]3C[C@H](OC)[C@@H](O[C@H]4C[C@H](OC)[C@@H](O)[C@H](C)O4)[C@H](C)O3)[C@@H](C)/C=C/C=C3\CO[C@@H]4[C@H](O)C(C)=C[C@@H](C(=O)O1)[C@]34O)O2` (tested in a mixture with another compound), the compound was called inactive.

As for `CNC(=O)Oc1ccccc1OC(C)C`, the outcome was inactive.

As for `O=C1c2ccccc2C(=O)N1SC(Cl)(Cl)Cl`, the call was inactive.

For the compound `CC(C)(C)C(O)C(Oc1ccc(Cl)cc1)n1cncn1` (centres undefined), the compound was classed as inactive.

Regarding `COc1cc(OC)nc(NC(=O)NS(=O)(=O)c2cc(NC=O)ccc2C(=O)N(C)C)n1`, the result was inactive.

On to `O=C(O)C(F)(F)C(F)(F)C(F)(F)C(F)(F)C(F)(F)C(F)(F)C(F)(F)F`, for which the outcome was inactive.

`Oc1cc(Cl)ccc1Oc1ccc(Cl)cc1Cl`: the compound was classed as inactive.

With `CCC(C)Nc1c([N+](=O)[O-])cc(C(C)(C)C)cc1[N+](=O)[O-]` (centres undefined), the result was inactive.

For `CCc1ccc(C(=O)NN(C(=O)c2cc(C)cc(C)c2)C(C)(C)C)cc1`, the outcome was inactive.

For `Clc1ccccc1-c1nnc(-c2ccccc2Cl)nn1`, the compound was called inactive.

In the case of `CCN(CC)C(=O)SCc1ccc(Cl)cc1`, the compound was classed as inactive.
